These results are taken from PubChem BioAssay (EPA / NIEHS).

Test [1] in a line: ATG_TGFb_CIS: Attagene CIS-FACTORIAL HepG2 Assay for human Transforming Growth Factor (TGF) (AID 2282967). Particulars: HepG2 Attagene CIS TGFb reporter, mRNA transcription; actives raise or lower the signal. The essentials: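 Transcript-level reporter readout: HepG2 transfectants, 24 h exposure, RNA to cDNA, reporter-specific PCR, fluorescent primer extension, capillary sizing against ROX standards. Gain- or loss-of-signal relative to DMSO.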

A short description of test [2]: ATG_VDRE_CIS: Attagene CIS-FACTORIAL HepG2 Assay for human Vitamin D Receptor Element (VDRE) (AID 2282968). The settings on record: HepG2 VDRE cis-reporter transcription, actives raise or lower the signal. The method, boiled down:
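RT-PCR/CE readout of reporter mRNA; HepG2, transient transfection, 24 h dosing; DMSO baseline; bidirectional analysis.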

The target in test [3] is Estrogen receptor (Homo sapiens) (UniProt P03372). In words: ATG_ERa_TRANS: Attagene TRANS-FACTORIAL HepG2 Assay for human Estrogen Receptor alpha (ERa) (AID 2282970; active = hit-call score of the fitted dose curve at least 0.9, where 1 is the maximum). Particulars: HepG2 Attagene TRANS ERa GAL4 reporter, mRNA. The essentials:
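After 24 h of compound treatment, RNA from HepG2 cells bearing transfected GAL4-UAS reporter constructs is converted to cDNA, amplified and fluorescently labelled. Capillary electrophoresis resolves the ERa-linked reporter; DMSO serves as negative control.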

Test [4] concerns the target X-box-binding protein 1 (Homo sapiens) (UniProt P17861). Description: ATG_Xbp1_CIS: Attagene CIS-FACTORIAL HepG2 Assay for human X-box Binding Protein 1 (XBP1) (AID 2282972). The settings on record: HepG2 XBP1 cis-element reporter, Attagene multiplex; actives raise or lower the signal. The essentials:
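Fluorescence-labelled cDNA fragments from reporter transcripts, separated by capillary electrophoresis, give the signal. Source: HepG2 cells transfected with promoter-driven reporter units, harvested 24 h post-dose. DMSO served as reference for bidirectional curve fitting.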

The nature of test [5]: ATG_M_19_TRANS: Attagene TRANS-FACTORIAL HepG2 Assay for M19 Transcription Factor (Internal Marker) (AID 2282974; active = hit-call score of the fitted dose curve at least 0.9, where 1 is the maximum). The settings on record: HepG2 Attagene TRANS-FACTORIAL M19 internal marker reporter. The essentials:
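Cells: human HepG2, transiently transfected with multiplexed reporter transcription units. Exposure: 24 h. Detection: RT-PCR of reporter mRNA with capillary electrophoresis. Analysis: gain-of-signal vs DMSO.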

The target of test [6] is Oxysterols receptor LXR-alpha (Homo sapiens) (UniProt Q13133). In words: ATG_LXRa_TRANS: Attagene TRANS-FACTORIAL HepG2 Assay for human Liver X Receptor alpha (LXRa) (AID 2282980; active = hit-call score of the fitted dose curve at least 0.9, where 1 is the maximum). Particulars: HepG2 Attagene TRANS reporter, LXRa transactivation. The essentials:
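Read-out: reporter transcript levels by RT-PCR plus capillary electrophoresis, fluorescence intensity. Transiently transfected HepG2, exogenous NR-GAL4 chimera, GAL4-UAS reporters; 24 h compound exposure. Activity = increase over DMSO negative control.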

Test [7] deals with Nuclear receptor subfamily 4 group A member 2 (Homo sapiens) (UniProt P43354). In words: ATG_NURR1_TRANS: Attagene TRANS-FACTORIAL HepG2 Assay for human Nuclear Receptor Related Protein 1 (NURR1) (AID 2282985; active = hit-call score of the fitted dose curve at least 0.9, where 1 is the maximum). The settings on record: HepG2 Attagene TRANS reporter, mRNA readout. The method, boiled down: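 After 24 h chemical dosing, total RNA from transiently transfected HepG2 cells was reverse-transcribed and reporter cDNA PCR-amplified, FAM-labelled and analysed by capillary electrophoresis. Activity fitted in positive direction, DMSO as negative control.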

Test [8] addresses Transcriptional activator Myb (Homo sapiens) (UniProt P10242). Description: ATG_Myb_CIS: Attagene CIS-FACTORIAL HepG2 Assay for human Myeloblastosis (Myb) Proto-Oncogene Transcription Factor (AID 2282986). The settings on record: HepG2 Attagene CIS-FACTORIAL Myb reporter transcription; actives raise or lower the signal. The method, boiled down: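 Steps: transfect HepG2 with cis-regulated reporter units; dose with chemical for 24 h; isolate RNA, reverse-transcribe, PCR-amplify and FAM-label reporter sequences; digest with HpaI; resolve by capillary electrophoresis. Activity fitted in both directions relative to DMSO.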

Test [9] deals with Nuclear respiratory factor 1 (Homo sapiens) (UniProt Q16656). Description: ATG_NRF1_CIS: Attagene CIS-FACTORIAL HepG2 Assay for human Nuclear Respiratory Factor 1 (NRF1) Orphan Gene (AID 2282987). The settings on record: HepG2 NRF1 cis-element reporter, Attagene multiplex; actives raise or lower the signal. The essentials: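 Fluorescence intensity of labelled reporter cDNA fragments, resolved by capillary electrophoresis, served as readout for NRF1 cis-element activity. Transiently transfected HepG2 cells were dosed for 24 hours; activity in either direction was fitted against DMSO negative control.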

Test [10] can be described thus: ATG_NFI_CIS: Attagene CIS-FACTORIAL HepG2 Assay for human Nuclear Factor I (NFI) (AID 2282989). Particulars: HepG2 cis-regulatory reporter, NFI response element transcription; actives raise or lower the signal. The essentials: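 After transient transfection of HepG2 with cis-promoter reporter constructs and 24 h dosing, RNA is reverse-transcribed, amplified, 6-FAM end-labelled and HpaI-digested before capillary analysis. Bidirectional curve fitting against DMSO.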

Test [11] addresses Glucocorticoid receptor (Homo sapiens) (UniProt P04150). In words: ATG_GR_TRANS: Attagene TRANS-FACTORIAL HepG2 Assay for human Glucocorticoid Receptor (GR) (AID 2282978; active = hit-call score of the fitted dose curve at least 0.9, where 1 is the maximum;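 note: activators score as hits since higher reporter transcript over DMSO is fitted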). Particulars: HepG2 Attagene TRANS GR reporter, mRNA transcription. The method, boiled down: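 In this trans-factorial format, exogenous NR-GAL4 chimeric proteins in transfected HepG2 cells regulate GAL4-UAS reporter transcription. After 24 h treatment, reporter mRNA induction relative to DMSO is read by RT-PCR and capillary electrophoresis.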

Test [12] has as its target Oxysterols receptor LXR-beta (Homo sapiens) (UniProt P55055). Description: ATG_LXRb_TRANS: Attagene TRANS-FACTORIAL HepG2 Assay for human Liver X Receptor beta (LXRb) (AID 2282981; active = hit-call score of the fitted dose curve at least 0.9, where 1 is the maximum). Particulars: HepG2 Attagene TRANS GAL4-LXRb reporter, mRNA. The method, boiled down:
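In this TRANS format, exogenous chimeric NR-Gal4 protein activity, not endogenous factors, drives reporter expression in transfected human HepG2 cells. Exposure lasted 24 h; reporter mRNA was read by fluorescent capillary electrophoresis.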

The target of test [13] is Hepatocyte nuclear factor 4-alpha (Homo sapiens) (UniProt P41235). Description: ATG_HNF4a_TRANS: Attagene TRANS-FACTORIAL HepG2 Assay for human Hepatocyte Nuclear Factor 4 alpha (HNF4a) (AID 2282982; active = hit-call score of the fitted dose curve at least 0.9, where 1 is the maximum). Particulars: HepG2 HNF4a transactivation reporter, mRNA readout. The essentials: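 Cells used were human HepG2, transiently carrying GAL4-UAS reporter units read out against exogenous NR-GAL4 chimeras. Reporter transcript levels after 24 h dosing were quantified by fluorescent RT-PCR and capillary electrophoresis.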

Test [14] in a line: ATG_M_06_TRANS: Attagene TRANS-FACTORIAL HepG2 Assay for M06 Transcription Factor (Internal Marker) (AID 2282983; active = hit-call score of the fitted dose curve at least 0.9, where 1 is the maximum). The settings on record: HepG2 Attagene TRANS M06 internal marker reporter. The method, boiled down:
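After a 24 h chemical treatment of transfected HepG2, RNA underwent DNase I treatment, reverse transcription and reporter-specific PCR; labelled, HpaI-digested products were sized by capillary electrophoresis. Signal increase relative to DMSO defined activity.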

Test [15] in a line: ATG_M_32_TRANS: Attagene TRANS-FACTORIAL HepG2 Assay for M32 Transcription Factor (Internal Marker) (AID 2282984; active = hit-call score of the fitted dose curve at least 0.9, where 1 is the maximum;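 note: transcript level of a background control reporter unit measured by RT-PCR and capillary electrophoresis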). The settings on record: HepG2 Attagene TRANS M32 internal marker reporter. The essentials:
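Human hepatoma HepG2, transient MRTU transfection, 24 h treatment. RNA → RT-PCR → fluorescent primer extension → HpaI digest (2 h, 37 C) → CE. Positive-direction fit vs DMSO.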

Test [16] concerns the target Bile acid receptor (Homo sapiens) (UniProt Q96RI1). Description: ATG_FXR_TRANS: Attagene TRANS-FACTORIAL HepG2 Assay for Farnesoid X Receptor (FXR) (AID 2282979; active = hit-call score of the fitted dose curve at least 0.9, where 1 is the maximum;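 note: hits raise reporter mRNA above DMSO so AC50 marks FXR activation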). The settings on record: HepG2 Attagene TRANS FXR-GAL4 reporter transcription. The essentials:
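Read-out: fluorescent reporter transcripts quantified by capillary electrophoresis after RT-PCR of total RNA. Source cells were HepG2 transiently carrying chimeric NR-GAL4 plus GAL4-UAS reporter units, dosed 24 h. Activity fitted upward relative to DMSO baseline.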

Test [17] in a line: ATG_GAL4_TRANS: Attagene TRANS-FACTORIAL HepG2 Assay for GAL4 (Internal Marker) (AID 2282976; active = hit-call score of the fitted dose curve at least 0.9, where 1 is the maximum). The settings on record: HepG2 Attagene TRANS GAL4 internal marker reporter. The essentials:
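RT-PCR/capillary electrophoresis readout of reporter mRNA. HepG2, transient MRTU transfection (GAL4-UAS reporters), 24 h compound exposure. Background-control endpoint, positive direction vs DMSO baseline.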

SMILES strings stand for the structures. Values joined by “and” are separate entries in the source; they are usually repeats but may differ in a detail not shown here. Equal values may be shown once. Records with an inconclusive call do not appear. More than one record can exist for a structure, and the calls need not agree. Active and inactive are the calls of the source. Rule for the calls, unless noted: active = hit-call score of the fitted dose curve at least 0.9, where 1 is the maximum; inactive = score below 0.9.

Usually AC50 stands for the concentration giving half of the maximal activity seen.

Nuclear receptor subfamily 4 group A member 2 (Homo sapiens), sequence (P43354 whole entry, looked up): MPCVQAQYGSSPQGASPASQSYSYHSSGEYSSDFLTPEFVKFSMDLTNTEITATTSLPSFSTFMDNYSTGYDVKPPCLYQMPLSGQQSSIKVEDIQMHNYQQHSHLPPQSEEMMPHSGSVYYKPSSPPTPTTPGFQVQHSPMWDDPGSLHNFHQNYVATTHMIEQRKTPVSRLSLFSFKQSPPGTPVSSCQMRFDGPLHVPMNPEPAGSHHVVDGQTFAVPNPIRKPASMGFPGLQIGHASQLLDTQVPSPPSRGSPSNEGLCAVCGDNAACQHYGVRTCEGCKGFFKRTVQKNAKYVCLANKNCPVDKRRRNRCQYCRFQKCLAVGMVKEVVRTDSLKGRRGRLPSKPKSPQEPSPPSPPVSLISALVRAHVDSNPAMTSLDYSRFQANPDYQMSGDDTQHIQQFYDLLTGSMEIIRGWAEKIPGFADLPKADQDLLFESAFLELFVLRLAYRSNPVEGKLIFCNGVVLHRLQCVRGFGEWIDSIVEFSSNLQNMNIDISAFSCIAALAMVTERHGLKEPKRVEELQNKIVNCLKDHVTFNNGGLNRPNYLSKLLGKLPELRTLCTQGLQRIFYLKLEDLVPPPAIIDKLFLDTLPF
Oxysterols receptor LXR-beta (Homo sapiens), sequence (P55055 whole entry, looked up, the tested form may be a part): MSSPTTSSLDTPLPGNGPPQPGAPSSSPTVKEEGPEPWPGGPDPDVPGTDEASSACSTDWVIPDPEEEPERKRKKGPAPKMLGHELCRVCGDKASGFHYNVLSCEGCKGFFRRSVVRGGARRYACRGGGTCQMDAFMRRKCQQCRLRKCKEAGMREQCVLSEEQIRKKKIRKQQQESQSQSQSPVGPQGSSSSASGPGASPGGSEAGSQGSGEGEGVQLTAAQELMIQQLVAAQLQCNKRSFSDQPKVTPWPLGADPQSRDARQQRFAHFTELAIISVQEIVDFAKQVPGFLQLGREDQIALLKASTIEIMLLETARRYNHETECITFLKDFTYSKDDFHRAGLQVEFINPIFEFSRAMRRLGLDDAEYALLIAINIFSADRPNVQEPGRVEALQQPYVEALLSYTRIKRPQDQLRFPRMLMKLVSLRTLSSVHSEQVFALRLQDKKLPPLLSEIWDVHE
Transcriptional activator Myb (Homo sapiens), sequence (P10242 whole entry, looked up): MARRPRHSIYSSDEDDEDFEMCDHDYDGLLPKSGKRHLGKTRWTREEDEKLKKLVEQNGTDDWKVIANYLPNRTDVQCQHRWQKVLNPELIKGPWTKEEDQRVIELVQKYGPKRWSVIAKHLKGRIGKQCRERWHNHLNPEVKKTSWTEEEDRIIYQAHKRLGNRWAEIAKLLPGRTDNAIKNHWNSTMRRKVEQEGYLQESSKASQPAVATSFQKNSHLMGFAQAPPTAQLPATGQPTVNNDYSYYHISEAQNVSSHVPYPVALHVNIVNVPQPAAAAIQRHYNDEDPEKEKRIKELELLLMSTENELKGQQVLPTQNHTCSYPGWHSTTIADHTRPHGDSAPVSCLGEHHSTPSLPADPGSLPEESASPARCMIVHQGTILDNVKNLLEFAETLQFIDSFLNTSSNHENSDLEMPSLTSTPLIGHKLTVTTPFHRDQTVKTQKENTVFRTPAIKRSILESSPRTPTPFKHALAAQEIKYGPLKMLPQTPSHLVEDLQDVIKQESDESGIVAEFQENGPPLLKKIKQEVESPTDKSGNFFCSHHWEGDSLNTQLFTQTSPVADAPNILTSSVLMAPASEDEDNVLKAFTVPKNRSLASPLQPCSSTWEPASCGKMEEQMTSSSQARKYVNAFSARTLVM
Oxysterols receptor LXR-alpha (Homo sapiens), sequence (Q13133 whole entry, looked up, the tested form may be a part): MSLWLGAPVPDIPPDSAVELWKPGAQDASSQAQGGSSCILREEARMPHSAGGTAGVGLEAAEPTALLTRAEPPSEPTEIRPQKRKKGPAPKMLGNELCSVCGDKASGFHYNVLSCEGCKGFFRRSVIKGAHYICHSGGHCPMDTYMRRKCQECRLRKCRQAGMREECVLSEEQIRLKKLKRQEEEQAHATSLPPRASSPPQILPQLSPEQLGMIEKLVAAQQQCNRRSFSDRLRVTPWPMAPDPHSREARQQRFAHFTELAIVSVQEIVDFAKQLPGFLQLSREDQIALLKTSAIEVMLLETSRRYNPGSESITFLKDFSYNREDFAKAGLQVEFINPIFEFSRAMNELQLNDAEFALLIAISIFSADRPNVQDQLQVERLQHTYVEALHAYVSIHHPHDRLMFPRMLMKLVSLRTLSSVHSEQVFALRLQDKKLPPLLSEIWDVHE
Estrogen receptor (Homo sapiens), sequence (P03372 whole entry, looked up, the tested form may be a part): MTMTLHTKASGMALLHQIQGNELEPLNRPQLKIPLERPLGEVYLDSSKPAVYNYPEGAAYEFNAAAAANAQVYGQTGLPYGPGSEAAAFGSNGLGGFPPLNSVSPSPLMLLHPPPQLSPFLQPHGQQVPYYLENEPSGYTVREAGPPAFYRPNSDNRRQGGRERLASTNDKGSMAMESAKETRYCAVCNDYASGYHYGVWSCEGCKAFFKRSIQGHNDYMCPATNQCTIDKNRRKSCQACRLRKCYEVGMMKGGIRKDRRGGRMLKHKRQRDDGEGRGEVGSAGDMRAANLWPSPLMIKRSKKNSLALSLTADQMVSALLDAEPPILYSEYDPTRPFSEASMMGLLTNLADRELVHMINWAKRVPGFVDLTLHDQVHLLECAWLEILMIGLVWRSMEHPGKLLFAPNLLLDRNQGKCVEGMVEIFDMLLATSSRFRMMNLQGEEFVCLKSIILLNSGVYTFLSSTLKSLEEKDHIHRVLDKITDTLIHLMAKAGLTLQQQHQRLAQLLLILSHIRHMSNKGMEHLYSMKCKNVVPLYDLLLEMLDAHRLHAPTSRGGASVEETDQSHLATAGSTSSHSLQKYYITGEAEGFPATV
Hepatocyte nuclear factor 4-alpha (Homo sapiens), sequence (P41235 whole entry, looked up, the tested form may be a part): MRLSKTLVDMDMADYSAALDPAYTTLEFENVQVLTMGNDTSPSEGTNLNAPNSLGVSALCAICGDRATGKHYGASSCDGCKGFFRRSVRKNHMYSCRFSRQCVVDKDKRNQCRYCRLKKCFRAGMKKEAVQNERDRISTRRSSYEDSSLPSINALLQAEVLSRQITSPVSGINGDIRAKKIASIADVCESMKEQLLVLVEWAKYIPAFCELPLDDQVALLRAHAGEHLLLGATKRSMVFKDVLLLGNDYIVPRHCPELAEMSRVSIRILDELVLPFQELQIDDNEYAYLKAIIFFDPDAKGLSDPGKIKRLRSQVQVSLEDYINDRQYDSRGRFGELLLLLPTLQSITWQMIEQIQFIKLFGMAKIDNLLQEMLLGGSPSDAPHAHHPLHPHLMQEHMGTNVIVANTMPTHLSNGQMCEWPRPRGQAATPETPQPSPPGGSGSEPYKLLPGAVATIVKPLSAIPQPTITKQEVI
Nuclear respiratory factor 1 (Homo sapiens), sequence (Q16656 whole entry, looked up, the tested form may be a part): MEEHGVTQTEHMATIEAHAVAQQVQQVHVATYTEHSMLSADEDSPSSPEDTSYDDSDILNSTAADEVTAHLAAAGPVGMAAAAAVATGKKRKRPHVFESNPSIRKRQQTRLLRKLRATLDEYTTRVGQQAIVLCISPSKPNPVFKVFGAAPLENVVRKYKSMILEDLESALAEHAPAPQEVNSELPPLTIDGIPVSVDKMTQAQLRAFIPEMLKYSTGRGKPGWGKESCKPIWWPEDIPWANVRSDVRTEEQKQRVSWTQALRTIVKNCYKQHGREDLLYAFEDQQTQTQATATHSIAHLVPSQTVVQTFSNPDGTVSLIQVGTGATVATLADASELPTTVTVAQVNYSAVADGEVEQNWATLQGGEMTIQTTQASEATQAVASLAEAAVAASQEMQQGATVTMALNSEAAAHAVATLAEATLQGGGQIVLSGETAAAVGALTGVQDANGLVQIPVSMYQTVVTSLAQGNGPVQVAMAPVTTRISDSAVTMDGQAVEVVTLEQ
Glucocorticoid receptor (Homo sapiens), sequence (P04150 whole entry, looked up, the tested form may be a part): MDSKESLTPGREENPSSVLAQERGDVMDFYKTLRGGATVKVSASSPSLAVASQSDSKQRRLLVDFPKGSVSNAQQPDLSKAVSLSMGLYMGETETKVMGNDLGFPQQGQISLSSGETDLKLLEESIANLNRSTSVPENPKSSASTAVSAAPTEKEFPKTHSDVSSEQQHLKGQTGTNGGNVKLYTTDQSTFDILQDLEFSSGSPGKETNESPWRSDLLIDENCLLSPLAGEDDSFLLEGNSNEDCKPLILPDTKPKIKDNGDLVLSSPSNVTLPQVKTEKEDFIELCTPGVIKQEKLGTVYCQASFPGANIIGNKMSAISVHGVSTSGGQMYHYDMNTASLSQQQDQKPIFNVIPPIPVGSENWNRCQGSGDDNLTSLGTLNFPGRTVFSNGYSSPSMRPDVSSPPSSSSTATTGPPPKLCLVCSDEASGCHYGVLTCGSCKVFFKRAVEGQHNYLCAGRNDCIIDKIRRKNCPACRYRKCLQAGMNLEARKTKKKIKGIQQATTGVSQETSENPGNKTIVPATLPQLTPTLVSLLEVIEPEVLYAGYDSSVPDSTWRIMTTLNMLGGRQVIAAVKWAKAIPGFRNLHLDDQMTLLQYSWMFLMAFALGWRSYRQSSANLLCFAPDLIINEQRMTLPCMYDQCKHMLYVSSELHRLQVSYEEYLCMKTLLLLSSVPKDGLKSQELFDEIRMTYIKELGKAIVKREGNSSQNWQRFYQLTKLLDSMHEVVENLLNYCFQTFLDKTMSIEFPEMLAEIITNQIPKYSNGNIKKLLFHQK
X-box-binding protein 1 (Homo sapiens), sequence (P17861 whole entry, looked up, the tested form may be a part): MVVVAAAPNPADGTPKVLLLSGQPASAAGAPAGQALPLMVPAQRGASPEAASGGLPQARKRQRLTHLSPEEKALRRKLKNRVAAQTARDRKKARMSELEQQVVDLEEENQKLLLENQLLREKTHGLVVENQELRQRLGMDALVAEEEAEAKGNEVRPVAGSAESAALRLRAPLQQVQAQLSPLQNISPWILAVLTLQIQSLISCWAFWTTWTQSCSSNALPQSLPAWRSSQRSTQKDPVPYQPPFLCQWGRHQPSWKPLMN

Take `COc1c(Cl)ccc(Cl)c1C(=O)O`: the call in test [1], in test [2], in test [3], in [4], in [5] and in test [6] was inactive. Besides, the molecule was called inactive in test [8], in test [9] and in test [10]. In addition, the AC50 in test [7] was 59.2 µM (active).

Regarding `S=C(S)NCCNC(=S)S.[Mn+2].[S-]C([S-])=NCCN=C([S-])[S-].[Zn+2]`, the call in test [1], in [2], in test [4], in [5], in [11] and in [12] was inactive. The result in test [13], in test [14], in [15], in test [7], in [8] and in test [9] was inactive. Further, the molecule was called inactive in test [10]. In addition, the half-maximal activity concentration (AC50) in test [2] was 30.3 µM (active) and 11.4 µM (active).

For `N#CSCSc1nc2ccccc2s1`, the half-maximal activity concentration (AC50) in [1] was 1.52 µM (active); in test [4], 14.3 µM (active); in test [13], 24.1 µM (active); in test [7] it was 11.6 µM (active); in [9], 16.7 µM (active); in test [10], 15.4 µM (active) and 358 nM (active). Moreover, the call in test [1], in test [2], in [3], in test [4], in [11] and in test [6] was inactive. Moreover, the call in [13], in test [14], in test [15], in test [7], in test [8] and in test [9] was inactive.

For the molecule `O=C(O)C1(C(=O)Nc2ccc(Cl)cc2Cl)CC1`, the molecule was classed as inactive in [1], in test [2], in test [3], in test [4], in test [5] and in test [16]. Further, the molecule was classed as inactive in test [6], in test [12], in [13], in test [15], in test [8] and in test [9]. In addition, in test [10], the outcome was inactive.

Regarding `CCOC(=O)C(C)Oc1ccc(Oc2cnc3cc(Cl)ccc3n2)cc1` (centres undefined), the molecule was classed as inactive in [1], in [2], in test [4], in test [5], in test [11] and in test [6]. Further, the molecule was called inactive in test [7], in [8], in test [9] and in test [10].

Regarding `S=C([S-])NCCNC(=S)[S-].[Mn+2]`, the result in test [1], in test [2], in [4], in [5], in [11] and in test [12] was inactive. Moreover, the outcome in test [13], in [14], in test [8], in test [9] and in [10] was inactive.

Turning to `COCCO`, the result in test [1], in test [2], in test [4], in [5], in test [17] and in test [13] was inactive. For the same molecule, the call in test [14], in [15], in test [8], in [9] and in test [10] was inactive.

As to `CCCCC(CC)COC(=O)c1ccccc1C(=O)O` (centres undefined), the molecule was called inactive in test [1], in [2], in test [4], in test [5], in [17] and in [11]. The call in [6], in test [14], in test [15], in test [8], in test [9] and in [10] was inactive.
